Assay results reported in PubChem BioAssay (Tox21).
Values joined by “and” are separate entries in the source; they are usually repeats but may differ in a detail not shown here. Identical values can stand only once. Records with an inconclusive call do not appear. Entries that show only a call come without a potency. More than one record can exist for a structure, and the calls need not agree. Active and inactive are the calls of the source. The call rests on the fitted dose curve; in most records, active means well fitted curve in the direction sought with a large enough effect in the repeat runs; inconclusive means weak or mixed curves; inactive means no such curve, though single readings can be large; an effect the other way counts as inactive or inconclusive.

Assays:
[1] = qHTS RealTime-Glo MT Cell Viability Assay in HepG2 cells - 24 hour (AID 1224867); further: nearly all actives have a fitted effect of over 50% in size
Summary of the method: (§1)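 Tox21 10K library screened in qHTS format on HepG2 cells carrying RealTime-Glo reagents. Compounds were added after a 5 h preincubation, and the luminescent signal from continuous culture was measured repeatedly during 40 h treatment.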

[2] = qHTS RealTime-Glo MT Cell Viability Assay in HEK293 cells - 32 hour (AID 1224868); further: top concentration of the series differs between compounds; nearly all actives have a fitted effect of over 50% in size
Summary of the method: (§2)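 Luminescence generated by NanoLuc from substrate produced by living HEK293 cells served as the viability signal. Each value reflects the reading at its stated time point during continuous 40 h compound exposure at 37 C.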

[3] = A CellTox Green Cytotoxicity Assay to monitor cytotoxicity in HEK293 cells - 0 hour (AID 1224869); further: nearly all actives have a fitted effect of over 50% in size
Summary of the method: (§3)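 HEK293 cells, 600/well, were preincubated 5 hours and then exposed to compounds at 37 C for up to 40 hours. A cell-impermeant cyanine dye staining dead-cell DNA was read by fluorescence at 0, 8, 16, 24, 32 and 40 h time points.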

[4] = qHTS RealTime-Glo MT Cell Viability Assay in HepG2 cells - 40 hour (AID 1224870); further: nearly all actives have a fitted effect of over 50% in size
Summary of the method: (§4)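 HepG2 cells mixed with RealTime-Glo MT reagents (NanoLuc plus cell-permeant prosubstrate) were seeded at 600 cells/well, incubated 5 h at 37 C/5% CO2, then pinned with compounds in DMSO; nonlytic luminescence tracked viability during 40 h treatment.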

[5] = A CellTox Green Cytotoxicity Assay to monitor cytotoxicity in HEK293 cells - 40 hour (AID 1224871); further: nearly all actives have a fitted effect of over 45% in size; further: potency means the concentration at half of the fitted maximal effect
Summary of the method: as §3

[6] = qHTS RealTime-Glo MT Cell Viability Assay in HEK293 cells - 16 hour (AID 1224872)
Summary of the method: as §2

[7] = qHTS RealTime-Glo MT Cell Viability Assay in HepG2 cells - 8 hour (AID 1224873); further: nearly all actives have a fitted effect of over 55% in size
Summary of the method: as §4

[8] = qHTS RealTime-Glo MT Cell Viability Assay in HEK293 cells - 40 hour (AID 1224874); details: RealTime-Glo luminescence; max response: stronger effect = lower value; further: nearly all actives have a fitted effect of over 50% in size
Summary of the method: (§5)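 600 cells/well were plated with the nonlytic NanoLuc/prosubstrate reagent, pre-incubated 5 h, then given 23 nL of compound in DMSO. Incubation at 37 C for 40 h, with luminescence from viable-cell-reduced substrate read repeatedly from 0 h.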

[9] = A CellTox Green Cytotoxicity Assay to monitor cytotoxicity in HepG2 cells - 16 hour (AID 1224876); further: nearly all actives have a fitted effect of over 45% in size
Summary of the method: (§6)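 HepG2 cells, 600/well, preincubated 5 h with CellTox Green dye, then exposed to Tox21 compounds in DMSO at 37 C for up to 40 h. Dead-cell DNA fluorescence read at the indicated time point.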

[10] = qHTS RealTime-Glo MT Cell Viability Assay in HepG2 cells - 32 hour (AID 1224877); further: nearly all actives have a fitted effect of over 55% in size
Summary of the method: as §1

[11] = A CellTox Green Cytotoxicity Assay to monitor cytotoxicity in HepG2 cells - 24 hour (AID 1224878); further: nearly all actives have a fitted effect of over 45% in size; further: potency means the concentration at half of the fitted maximal effect
Summary of the method: as §6

[12] = A CellTox Green Cytotoxicity Assay to monitor cytotoxicity in HepG2 cells - 40 hour (AID 1224879); further: nearly all actives have a fitted effect of over 40% in size; further: potency means the concentration at half of the fitted maximal effect
Summary of the method: as §6

[13] = qHTS RealTime-Glo MT Cell Viability Assay in HEK293 cells - 0 hour (AID 1224880); further: top concentration of the series differs between compounds; nearly all actives have a fitted effect of over 45% in size
Summary of the method: as §5

[14] = A CellTox Green Cytotoxicity Assay to monitor cytotoxicity in HEK293 cells - 32 hour (AID 1224881); further: nearly all actives have a fitted effect of over 40% in size
Summary of the method: as §3

[15] = A CellTox Green Cytotoxicity Assay to monitor cytotoxicity in HepG2 cells - 0 hour (AID 1224882); further: nearly all actives have a fitted effect of over 35% in size
Summary of the method: as §6

[16] = A CellTox Green Cytotoxicity Assay to monitor cytotoxicity in HepG2 cells - 32 hour (AID 1224883); further: nearly all actives have a fitted effect of over 50% in size; further: potency means the concentration at half of the fitted maximal effect
Summary of the method: as §6

[17] = A CellTox Green Cytotoxicity Assay to monitor cytotoxicity in HEK293 cells - 8 hour (AID 1224884); further: nearly all actives have a fitted effect of over 35% in size
Summary of the method: as §3

[18] = A CellTox Green Cytotoxicity Assay to monitor cytotoxicity in HEK293 cells - 24 hour (AID 1224875)
Summary of the method: as §3

Row | Compound | outcome [1] | Potency [2] | outcome [3] | outcome [4] | Potency [5] | Potency [6] | outcome [7] | max response [8] | Potency [9] | outcome [10] | Potency [11] | Potency [12] | Potency [13] | Potency [14] | outcome [15] | Potency [16] | outcome [17] | Potency [18]
1 | CC1=CCC2CC1C2(C)C (stereo not drawn) | inactive | inactive | inactive | inactive | inactive | inactive | inactive | -11.4% (inactive) and 10.5% (inactive) | inactive | inactive | inactive | inactive | inactive | inactive | inactive | inactive | inactive | 
2 | CC(=O)Nc1cccc(O)c1 | inactive |  | inactive | inactive |  | inactive | inactive | -14.2% (inactive) and 4.42% (inactive) |  | inactive | inactive | inactive | inactive | inactive | inactive | inactive | inactive | inactive
3 | C=CCOC(=O)c1ccccc1C(=O)OCC=C | inactive |  | inactive | inactive | inactive | inactive | inactive | 6.21% (inactive) and 2.3% (inactive) | inactive | inactive | inactive | inactive | inactive | inactive | inactive | inactive | inactive | inactive
4 | FC(F)(F)c1ccc(Cl)c(Cl)c1 | inactive |  | inactive | inactive |  | inactive | inactive | 1.14% (inactive) and 2.54% (inactive) |  | inactive | inactive | inactive | inactive | inactive | inactive | inactive | inactive | inactive
5 | CCCCCCCCCCCCS | inactive |  | inactive | inactive |  | inactive | inactive | 0.961% (inactive) and 6.67% (inactive) | inactive | inactive | inactive | inactive | inactive | inactive | inactive | inactive | inactive | 
6 | CC(=O)Nc1ccccc1 | inactive |  | inactive | inactive | inactive | inactive | inactive | 12.1% (inactive) and 6.06% (inactive) | inactive | inactive | inactive | inactive | inactive | inactive | inactive | inactive | inactive | inactive
7 | CCCCCC/C(C=O)=C\c1ccccc1 | inactive |  | inactive | inactive | 44.1 µM (active) and inactive | inactive | inactive | -10.1% (inactive) and 0.846% (inactive) |  | inactive | inactive | inactive | inactive | inactive | inactive | inactive | inactive | inactive
8 | CC1=CC(=O)NS(=O)(=O)O1 | inactive |  | inactive | inactive |  | inactive | inactive | -28.6% (inactive) and 3.78% (inactive) |  | inactive | inactive | inactive | inactive | inactive | inactive | inactive | inactive | inactive
9 | CCCSc1ccc2nc(NC(=O)OC)[nH]c2c1 | inactive |  | inactive | inactive |  | inactive | inactive |  |  | inactive | inactive and 1.9 µM (active) | 1340 nM (active) | inactive | inactive | inactive | inactive and 1.51 µM (active) | inactive | inactive
10 | C#C[C@]1(O)CC[C@H]2[C@@H]3CCC4=CC(=O)CC[C@@H]4[C@H]3CC[C@@]21C | inactive |  | inactive | inactive | inactive | inactive | inactive | -16% (inactive) | inactive | inactive | inactive | inactive | inactive | inactive | inactive | inactive | inactive | inactive
